Assay results taken from PubChem BioAssay AID1159580 (chemical genetic matrix, 2015).
The campaign covered roughly 5,500 compounds. About 2,000 (36%) were called active. Inconclusive results (about 18%) are left out. No stated cut-off is given here; in the data, active means normalized growth mostly below about 0.91 (no sharp cut-off); inconclusive means no clear call, values can overlap the other calls; inactive means mostly above about 0.92. The list shows a part of the results.

Experiment: chemical genetic growth profiling, strain panel (AID 1159580);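 further: tested at 20 µM; growth read once vehicle control cultures reached saturation at 30 °C; 1 = growth at the plate median or of vehicle wells; lower values mean less growth of the strain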
Details: growth OD

Measured: normalized growth

CC(=O)NC1SCCC1=O (stereo not drawn)
inactive: S. cerevisiae deletion strains, locus YAL021C, strain ccr4, active compounds read low 1.01 | S. cerevisiae deletion strains, locus YAL026C, strain drs2, active compounds read low 0.983 | S. cerevisiae deletion strains, locus YAL030W, strain snc1, active compounds read low 0.975 | S. cerevisiae deletion strains, locus YBL061C, strain skt5, active compounds read low 0.985 | S. cerevisiae deletion strains, locus YBR009C, strain hhf1, active compounds read low 0.971 | S. cerevisiae deletion strains, locus YBR021W, strain FUR4, active compounds read low 1.02 | S. cerevisiae deletion strains, locus YBR023C, strain chs3, active compounds read low 0.977 | S. cerevisiae deletion strains, locus YBR171W, strain sec66, active compounds read low 0.998 | S. cerevisiae deletion strains, locus YBR229C, strain ROT2, active compounds read low 1.01 | S. cerevisiae deletion strains, locus YBR231C, strain swc5, active compounds read low 0.996 | S. cerevisiae deletion strains, locus YBR279W, strain paf1, active compounds read low 0.99 | S. cerevisiae deletion strains, locus YCL011C, strain gbp2, active compounds read low 0.974 | S. cerevisiae deletion strains, locus YCL016C, strain dcc1, active compounds read low 0.99 | S. cerevisiae deletion strains, locus YCL029C, strain bik1, active compounds read low 1.02 | S. cerevisiae deletion strains, locus YCL061C, strain MRC1, active compounds read low 1 | S. cerevisiae deletion strains, locus YCL069W, strain vba3, active compounds read low 0.981 | S. cerevisiae deletion strains, locus YCR088W, strain abp1, active compounds read low 0.984 | S. cerevisiae deletion strains, locus YDL005C, strain med2, active compounds read low 1.01 | S. cerevisiae deletion strains, locus YDL035C, strain GPR1, active compounds read low 1.03 | S. cerevisiae deletion strains, locus YDL040C, strain nat1, active compounds read low 0.992 | S. cerevisiae deletion strains, locus YDL074C, strain BRE1, active compounds read low 0.994 | S. cerevisiae deletion strains, locus YDL101C, strain DUN1, active compounds read low 1.01 | S. cerevisiae deletion strains, locus YDL134C, strain PPH21, active compounds read low 1.03 | S. cerevisiae deletion strains, locus YDL185W, strain tfp1, active compounds read low 1.01 | S. cerevisiae deletion strains, locus YDL192W, strain arf1, active compounds read low 1.01 | S. cerevisiae deletion strains, locus YDR001C, strain nth1, active compounds read low 0.986 | S. cerevisiae deletion strains, locus YDR069C, strain doa4, active compounds read low 0.977 | S. cerevisiae deletion strains, locus YDR101C, strain arx1, active compounds read low 0.982 | S. cerevisiae deletion strains, locus YDR137W, strain rgp1, active compounds read low 1.01 | S. cerevisiae deletion strains, locus YDR159W, strain sac3, active compounds read low 0.945 | S. cerevisiae deletion strains, locus YDR162C, strain NBP2, active compounds read low 1.02 | S. cerevisiae deletion strains, locus YDR195W, strain ref2 0.97 | S. cerevisiae deletion strains, locus YDR297W, strain sur2, active compounds read low 0.985 | S. cerevisiae deletion strains, locus YDR318W, strain mcm21, active compounds read low 1.02 | S. cerevisiae deletion strains, locus YDR334W, strain swr1, active compounds read low 0.982 | S. cerevisiae deletion strains, locus YDR335W, strain msn5, active compounds read low 0.99 | S. cerevisiae deletion strains, locus YDR388W, active compounds read low 1.02 | S. cerevisiae deletion strains, locus YDR392W, strain spt3, active compounds read low 0.889 | S. cerevisiae deletion strains, locus YDR502C, strain sam2, active compounds read low 0.999 | S. cerevisiae deletion strains, locus YEL003W, strain gim4, active compounds read low 0.976 | S. cerevisiae deletion strains, locus YEL037C, strain rad23, active compounds read low 0.975 | S. cerevisiae deletion strains, locus YEL061C, strain CIN8 (second series), active compounds read low 0.981 | S. cerevisiae deletion strains, locus YEL061C, strain CIN8, active compounds read low 1 | S. cerevisiae deletion strains, locus YER015W, strain faa2, active compounds read low 1.01 | S. cerevisiae deletion strains, locus YER016W, strain bim1, active compounds read low 0.982 | S. cerevisiae deletion strains, locus YER110C, active compounds read low 1.02 | S. cerevisiae deletion strains, locus YER111C, strain swi4, active compounds read low 0.977 | S. cerevisiae deletion strains, locus YER155C, strain BEM2 (second series), active compounds read low 0.958 | S. cerevisiae deletion strains, locus YER155C, strain BEM2, active compounds read low 1.01 | S. cerevisiae deletion strains, locus YER167W, strain BCK2, active compounds read low 1.02 | S. cerevisiae deletion strains, locus YFR010W, strain ubp6, active compounds read low 0.983 | S. cerevisiae deletion strains, locus YGL078C, strain dbp3, active compounds read low 1 | S. cerevisiae deletion strains, locus YGL086W, strain mad1, active compounds read low 0.999 | S. cerevisiae deletion strains, locus YGL167C, strain pmr1, active compounds read low 0.977 | S. cerevisiae deletion strains, locus YGL173C, strain kem1, active compounds read low 0.974 | S. cerevisiae deletion strains, locus YGL227W, strain vid30, active compounds read low 0.986 | S. cerevisiae deletion strains, locus YGL240W, strain doc1, active compounds read low 0.988 | S. cerevisiae deletion strains, locus YGL248W, strain PDE1, active compounds read low 0.999 | S. cerevisiae deletion strains, locus YGL253W, strain hxk2, active compounds read low 0.989 | S. cerevisiae deletion strains, locus YGR135W, strain pre9, active compounds read low 1.05 | S. cerevisiae deletion strains, locus YGR252W, strain gcn5, active compounds read low 1 | S. cerevisiae deletion strains, locus YHR013C, strain ard1, active compounds read low 0.943 | S. cerevisiae deletion strains, locus YHR027C, strain rpn1, active compounds read low 1 | S. cerevisiae deletion strains, locus YHR030C, strain SLT2, active compounds read low 1 | S. cerevisiae deletion strains, locus YHR079C, strain IRE1 (second series), active compounds read low 1 | S. cerevisiae deletion strains, locus YHR094C, strain hxt1, active compounds read low 1.02 | S. cerevisiae deletion strains, locus YHR129C, strain ARP1, active compounds read low 1.01 | S. cerevisiae deletion strains, locus YHR142W, strain chs7, active compounds read low 1.02 | S. cerevisiae deletion strains, locus YHR200W, strain rpn10, active compounds read low 1.02 | S. cerevisiae deletion strains, locus YIL066C, strain RNR3, active compounds read low 0.998 | S. cerevisiae deletion strains, locus YIL073C, strain SPO22, active compounds read low 1.04 | S. cerevisiae deletion strains, locus YIL125W, strain kgd1, active compounds read low 1.01 | S. cerevisiae deletion strains, locus YIR030C, strain dcg1, active compounds read low 1.01 | S. cerevisiae deletion strains, locus YJL092W, strain hpr5, active compounds read low 0.995 | S. cerevisiae deletion strains, locus YJL095W, strain BCK1 (second series), active compounds read low 1 | S. cerevisiae deletion strains, locus YJL095W, strain BCK1, active compounds read low 0.994 | S. cerevisiae deletion strains, locus YJL115W, strain asf1, active compounds read low 0.979 | S. cerevisiae deletion strains, locus YJL129C, strain trk1, active compounds read low 1 | S. cerevisiae deletion strains, locus YJL134W, strain LCB3, active compounds read low 1.01 | S. cerevisiae deletion strains, locus YJL154C, strain vps35, active compounds read low 0.975 | S. cerevisiae deletion strains, locus YJL164C, strain tpk1, active compounds read low 1.01 | S. cerevisiae deletion strains, locus YJL166W, strain qcr8, active compounds read low 0.995 | S. cerevisiae deletion strains, locus YJL168C, strain set2, active compounds read low 1.02 | S. cerevisiae deletion strains, locus YJL187C, strain SWE1 (second series), active compounds read low 0.989 | S. cerevisiae deletion strains, locus YJL187C, strain SWE1, active compounds read low 0.992 | S. cerevisiae deletion strains, locus YJR043C, strain POL32, active compounds read low 1 | S. cerevisiae deletion strains, locus YKL009W, strain mrt4, active compounds read low 0.999 | S. cerevisiae deletion strains, locus YKL068W, active compounds read low 1 | S. cerevisiae deletion strains, locus YKL085W, strain MDH1 (second series), active compounds read low 1.01 | S. cerevisiae deletion strains, locus YKL085W, strain MDH1, active compounds read low 1.01 | S. cerevisiae deletion strains, locus YKL160W, strain elf1, active compounds read low 1.04 | S. cerevisiae deletion strains, locus YKL190W, strain CNB1, active compounds read low 0.998 | S. cerevisiae deletion strains, locus YKR001C, strain vps1, active compounds read low 1.01 | S. cerevisiae deletion strains, locus YKR026C, strain gcn3, active compounds read low 0.977 | S. cerevisiae deletion strains, locus YKR091W, strain srl3, active compounds read low 0.99 | S. cerevisiae deletion strains, locus YLL001W, strain dnm1, active compounds read low 1.02 | S. cerevisiae deletion strains, locus YLL026W, active compounds read low 1 | S. cerevisiae deletion strains, locus YLL041C, strain sdh2, active compounds read low 0.997 | S. cerevisiae deletion strains, locus YLR027C, strain aat2, active compounds read low 1 | S. cerevisiae deletion strains, locus YLR039C, strain RIC1, active compounds read low 1.01 | S. cerevisiae deletion strains, locus YLR058C, strain SHM2, active compounds read low 1.01 | S. cerevisiae deletion strains, locus YLR102C, strain apc9, active compounds read low 1.01 | S. cerevisiae deletion strains, locus YLR221C, strain rsa3, active compounds read low 1.01 | S. cerevisiae deletion strains, locus YLR258W, strain gsy2, active compounds read low 0.985 | S. cerevisiae deletion strains, locus YLR262C, strain YPT6 (second series), active compounds read low 0.99 | S. cerevisiae deletion strains, locus YLR262C, strain YPT6, active compounds read low 1 | S. cerevisiae deletion strains, locus YLR268W, strain sec22, active compounds read low 1 | S. cerevisiae deletion strains, locus YLR320W, strain mms22, active compounds read low 0.999 | S. cerevisiae deletion strains, locus YLR330W, strain CHS5, active compounds read low 1.01 | S. cerevisiae deletion strains, locus YLR342W, strain FKS1 (second series), active compounds read low 1.07 | S. cerevisiae deletion strains, locus YLR342W, strain FKS1, active compounds read low 0.979 | S. cerevisiae deletion strains, locus YLR357W, strain rsc2, active compounds read low 0.991 | S. cerevisiae deletion strains, locus YLR370C, strain arc18, active compounds read low 0.992 | S. cerevisiae deletion strains, locus YLR371W, strain rom2, active compounds read low 1.01 | S. cerevisiae deletion strains, locus YLR384C, strain iki3, active compounds read low 0.979 | S. cerevisiae deletion strains, locus YLR418C, strain cdc73, active compounds read low 1.02 | S. cerevisiae deletion strains, locus YML016C, strain PPZ1, active compounds read low 0.998 | S. cerevisiae deletion strains, locus YML032C, strain rad52, active compounds read low 0.995 | S. cerevisiae deletion strains, locus YML120C, strain ndi1, active compounds read low 0.985 | S. cerevisiae deletion strains, locus YML124C, strain tub3, active compounds read low 1.01 | S. cerevisiae deletion strains, locus YMR058W, strain fet3, active compounds read low 0.989 | S. cerevisiae deletion strains, locus YMR078C, strain ctf18, active compounds read low 1.01 | S. cerevisiae deletion strains, locus YMR125W, strain sto1, active compounds read low 0.959 | S. cerevisiae deletion strains, locus YMR129W, active compounds read low 0.995 | S. cerevisiae deletion strains, locus YMR205C, strain PFK2, active compounds read low 0.969 | S. cerevisiae deletion strains, locus YMR223W, strain ubp8, active compounds read low 1.03 | S. cerevisiae deletion strains, locus YMR231W, strain pep5, active compounds read low 0.976 | S. cerevisiae deletion strains, locus YMR307W, strain GAS1, active compounds read low 0.996 | S. cerevisiae deletion strains, locus YNL067W, strain RPL9B, active compounds read low 0.987 | S. cerevisiae deletion strains, locus YNL071W, strain lat1, active compounds read low 0.984 | S. cerevisiae deletion strains, locus YNL209W, strain ssb2, active compounds read low 0.979 | S. cerevisiae deletion strains, locus YNL233W, strain BNI4, active compounds read low 0.984 | S. cerevisiae deletion strains, locus YNL248C, strain rpa49, active compounds read low 1.01 | S. cerevisiae deletion strains, locus YNL250W, strain rad50, active compounds read low 1.04 | S. cerevisiae deletion strains, locus YNL271C, strain bni1, active compounds read low 1.01 | S. cerevisiae deletion strains, locus YNL298W, strain CLA4, active compounds read low 1.01 | S. cerevisiae deletion strains, locus YNL307C, strain MCK1, active compounds read low 1.02 | S. cerevisiae deletion strains, locus YNL322C, strain KRE1 (second series), active compounds read low 0.989 | S. cerevisiae deletion strains, locus YNR049C, strain mso1, active compounds read low 0.975 | S. cerevisiae deletion strains, locus YNR052C, strain pop2, active compounds read low 1.01 | S. cerevisiae deletion strains, locus YOL006C, strain TOP1, active compounds read low 0.961 | S. cerevisiae deletion strains, locus YOL012C, strain htz1 1.01 | S. cerevisiae deletion strains, locus YOL147C, strain pex11, active compounds read low 1.01 | S. cerevisiae deletion strains, locus YOR001W, strain rrp6, active compounds read low 1.01 | S. cerevisiae deletion strains, locus YOR061W, strain CKA2, active compounds read low 1.01 | S. cerevisiae deletion strains, locus YOR069W, strain VPS5, active compounds read low 1 | S. cerevisiae deletion strains, locus YOR070C, strain gyp1, active compounds read low 0.986 | S. cerevisiae deletion strains, locus YOR080W, strain dia2, active compounds read low 0.987 | S. cerevisiae deletion strains, locus YOR083W, strain WHI5, active compounds read low 1.05 | S. cerevisiae deletion strains, locus YOR106W, strain vam3, active compounds read low 1.01 | S. cerevisiae deletion strains, locus YOR136W, strain idh2, active compounds read low 1 | S. cerevisiae deletion strains, locus YOR144C, strain elg1, active compounds read low 1 | S. cerevisiae deletion strains, locus YOR184W, strain ser1, active compounds read low 1.03 | S. cerevisiae deletion strains, locus YOR265W, strain rbl2, active compounds read low 0.997 | S. cerevisiae deletion strains, locus YOR270C, strain vph1, active compounds read low 0.973 | S. cerevisiae deletion strains, locus YOR290C, strain snf2, active compounds read low 0.919 | S. cerevisiae deletion strains, locus YOR316C, strain cot1, active compounds read low 1.01 | S. cerevisiae deletion strains, locus YPL051W, strain arl3, active compounds read low 1.01 | S. cerevisiae deletion strains, locus YPL055C, strain LGE1, active compounds read low 0.93 | S. cerevisiae deletion strains, locus YPL078C, strain atp4, active compounds read low 1.01 | S. cerevisiae deletion strains, locus YPL106C, strain sse1, active compounds read low 0.978 | S. cerevisiae deletion strains, locus YPL240C, strain hsp82, active compounds read low 0.994 | S. cerevisiae deletion strains, locus YPR119W, strain clb2, active compounds read low 1.01 | S. cerevisiae deletion strains, locus YPR141C, strain kar3, active compounds read low 1 | S. cerevisiae deletion strains, locus YPR163C, strain tif3, active compounds read low 1.02 | S. cerevisiae deletion strains, locus YPR167C, strain met16, active compounds read low 1.01 | S. cerevisiae deletion strains, strain wtn01, active compounds read low 1.01 | S. cerevisiae strains, strain wild type, active compounds read low 1.01
